{"source": "PubChem BioAssay AID1159580", "about": "(chemical genetic matrix, 2015)", "assay": "chemical genetic growth profiling, strain panel (AID 1159580);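 also: tested at 20 µM; growth read once vehicle control cultures reached saturation at 30 °C; 1 = growth at the plate median or of vehicle wells; lower values mean less growth of the strain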", "conditions": "growth OD", "key": {"[1]": {"conditions": "S. cerevisiae deletion strains, locus YAL013W, strain DEP1, stronger effect = lower value"}, "[2]": {"conditions": "S. cerevisiae deletion strains, locus YBR229C, strain ROT2, stronger effect = lower value"}, "[3]": {"conditions": "S. cerevisiae deletion strains, locus YCL061C, strain MRC1, stronger effect = lower value"}, "[4]": {"conditions": "S. cerevisiae deletion strains, locus YDL101C, strain DUN1, stronger effect = lower value"}, "[5]": {"conditions": "S. cerevisiae deletion strains, locus YDR150W, strain NUM1, stronger effect = lower value"}, "[6]": {"conditions": "S. cerevisiae deletion strains, locus YEL061C, strain CIN8, stronger effect = lower value"}, "[7]": {"conditions": "S. cerevisiae deletion strains, locus YGR078C, strain PAC10, stronger effect = lower value"}, "[8]": {"conditions": "S. cerevisiae deletion strains, locus YHR030C, strain SLT2, stronger effect = lower value"}, "[9]": {"conditions": "S. cerevisiae deletion strains, locus YHR087W, strain rtc3, stronger effect = lower value"}, "[10]": {"conditions": "S. cerevisiae deletion strains, locus YJL187C, strain SWE1, stronger effect = lower value"}, "[11]": {"conditions": "S. cerevisiae deletion strains, locus YJR043C, strain POL32, stronger effect = lower value"}, "[12]": {"conditions": "S. cerevisiae deletion strains, locus YJR075W, strain HOC1, stronger effect = lower value"}, "[13]": {"conditions": "S. cerevisiae deletion strains, locus YLR039C, strain RIC1, stronger effect = lower value"}, "[14]": {"conditions": "S. cerevisiae deletion strains, locus YLR058C, strain SHM2 (second series), stronger effect = lower value"}, "[15]": {"conditions": "S. cerevisiae deletion strains, locus YLR085C, strain ARP6, stronger effect = lower value"}, "[16]": {"conditions": "S. cerevisiae deletion strains, locus YLR262C, strain YPT6, stronger effect = lower value"}, "[17]": {"conditions": "S. cerevisiae deletion strains, locus YML094W, strain GIM5, stronger effect = lower value"}, "[18]": {"conditions": "S. cerevisiae deletion strains, locus YMR219W, strain ESC1, stronger effect = lower value"}, "[19]": {"conditions": "S. cerevisiae deletion strains, locus YMR263W, strain SAP30, stronger effect = lower value"}, "[20]": {"conditions": "S. cerevisiae deletion strains, locus YNL153C, strain GIM3, stronger effect = lower value"}, "[21]": {"conditions": "S. cerevisiae deletion strains, locus YNL298W, strain CLA4 (second series), stronger effect = lower value"}, "[22]": {"conditions": "S. cerevisiae deletion strains, locus YNL322C, strain KRE1, stronger effect = lower value"}, "[23]": {"conditions": "S. cerevisiae deletion strains, locus YNR030W, strain Alg12, stronger effect = lower value"}, "[24]": {"conditions": "S. cerevisiae deletion strains, locus YOL006C, strain TOP1, stronger effect = lower value"}, "[25]": {"conditions": "S. cerevisiae deletion strains, locus YPL055C, strain LGE1, stronger effect = lower value"}, "[26]": {"conditions": "S. cerevisiae deletion strains, locus YPL241C, strain CIN2, stronger effect = lower value"}, "[27]": {"conditions": "S. cerevisiae deletion strains, locus YPR135W, strain CTF4, stronger effect = lower value"}, "[28]": {"conditions": "S. cerevisiae strains, strain wild type, stronger effect = lower value"}}, "note": "The whole screen tested about 5,500 compounds, of which about 2,000 (36%) were called active. Inconclusive results (about 18%) are left out. The list shows a part of the results. Unmarked numbers belong to inactive results. Rule as the data show it: active = normalized growth mostly below about 0.91 (no sharp cut-off); inconclusive = no clear call, values can overlap the other calls; inactive = mostly above about 0.92.", "data": [{"smiles": "Fc1cc(F)cc(COc2cc(Cl)cc(Cl)c2)c1", "values": [{"measurement": "normalized growth", "setting": "[1]", "value": 1}, {"measurement": "normalized growth", "setting": "[2]", "value": 0.987}, {"measurement": "normalized growth", "setting": "[3]", "value": 0.96}, {"measurement": "normalized growth", "setting": "[4]", "value": 1.01}, {"measurement": "normalized growth", "setting": "S. cerevisiae deletion strains, locus YDL134C, strain PPH21, stronger effect = lower value", "value": 0.992}, {"measurement": "normalized growth", "setting": "[5]", "value": 0.885}, {"measurement": "normalized growth", "setting": "[6]", "value": 1.01}, {"measurement": "normalized growth", "setting": "[7]", "value": 0.96}, {"measurement": "normalized growth", "setting": "[8]", "value": "0.522 (active)"}, {"measurement": "normalized growth", "setting": "[9]", "value": 0.959}, {"measurement": "normalized growth", "setting": "[10]", "value": 0.968}, {"measurement": "normalized growth", "setting": "[11]", "value": 0.985}, {"measurement": "normalized growth", "setting": "[12]", "value": 0.913}, {"measurement": "normalized growth", "setting": "S. cerevisiae deletion strains, locus YKL190W, strain CNB1, stronger effect = lower value", "value": 0.967}, {"measurement": "normalized growth", "setting": "[13]", "value": 1.01}, {"measurement": "normalized growth", "setting": "[14]", "value": 0.972}, {"measurement": "normalized growth", "setting": "[15]", "value": 0.822}, {"measurement": "normalized growth", "setting": "[16]", "value": 0.943}, {"measurement": "normalized growth", "setting": "[17]", "value": 1.01}, {"measurement": "normalized growth", "setting": "[18]", "value": 0.984}, {"measurement": "normalized growth", "setting": "[19]", "value": 0.97}, {"measurement": "normalized growth", "setting": "S. cerevisiae deletion strains, locus YMR307W, strain GAS1, stronger effect = lower value", "value": 0.739}, {"measurement": "normalized growth", "setting": "[20]", "value": 1}, {"measurement": "normalized growth", "setting": "[21]", "value": 0.919}, {"measurement": "normalized growth", "setting": "[22]", "value": 0.987}, {"measurement": "normalized growth", "setting": "[23]", "value": 0.928}, {"measurement": "normalized growth", "setting": "[24]", "value": 0.8}, {"measurement": "normalized growth", "setting": "[25]", "value": 0.922}, {"measurement": "normalized growth", "setting": "[26]", "value": "0.832 (active)"}, {"measurement": "normalized growth", "setting": "[27]", "value": 0.886}, {"measurement": "normalized growth", "setting": "[28]", "value": 0.96}]}, {"smiles": "O=S(=O)(Oc1ccc(OCc2ccccc2)cc1)c1cc(Cl)cc(Cl)c1", "values": [{"measurement": "normalized growth", "setting": "[1]", "value": 1.01}, {"measurement": "normalized growth", "setting": "[2]", "value": 1.01}, {"measurement": "normalized growth", "setting": "[3]", "value": 1.01}, {"measurement": "normalized growth", "setting": "[4]", "value": 0.987}, {"measurement": "normalized growth", "setting": "[5]", "value": 1}, {"measurement": "normalized growth", "setting": "[6]", "value": 0.959}, {"measurement": "normalized growth", "setting": "[7]", "value": 1}, {"measurement": "normalized growth", "setting": "[8]", "value": 0.881}, {"measurement": "normalized growth", "setting": "[9]", "value": 0.983}, {"measurement": "normalized growth", "setting": "[10]", "value": 1}, {"measurement": "normalized growth", "setting": "[11]", "value": 1.01}, {"measurement": "normalized growth", "setting": "[12]", "value": 1.01}, {"measurement": "normalized growth", "setting": "[13]", "value": 1.01}, {"measurement": "normalized growth", "setting": "[14]", "value": 1.01}, {"measurement": "normalized growth", "setting": "[15]", "value": 0.943}, {"measurement": "normalized growth", "setting": "[16]", "value": 0.985}, {"measurement": "normalized growth", "setting": "[17]", "value": 0.966}, {"measurement": "normalized growth", "setting": "[18]", "value": 0.993}, {"measurement": "normalized growth", "setting": "[19]", "value": 1.01}, {"measurement": "normalized growth", "setting": "[20]", "value": 0.998}, {"measurement": "normalized growth", "setting": "[21]", "value": 1.01}, {"measurement": "normalized growth", "setting": "[22]", "value": 1}, {"measurement": "normalized growth", "setting": "[23]", "value": 0.998}, {"measurement": "normalized growth", "setting": "[24]", "value": 0.779}, {"measurement": "normalized growth", "setting": "[25]", "value": 0.969}, {"measurement": "normalized growth", "setting": "[26]", "value": 1}, {"measurement": "normalized growth", "setting": "[27]", "value": 0.988}, {"measurement": "normalized growth", "setting": "[28]", "value": 1}]}]}
